Data: PubChem BioAssay (Tox21)
Inconclusive results are not listed. Values without a mark were called inactive. The source made the active and inactive calls. The call rests on the fitted dose curve; in most records, active means well fitted inhibition curve with a large enough effect in the repeat runs; inconclusive means weak or mixed curves; inactive means no such curve, though single readings can be large or run the other way.

target: Cytochrome P450 2C9 (Homo sapiens) (UniProt P11712); experiment: Cytochrome P450 Family 2 Subfamily C Member 9 (CYP2C9) small molecule antagonists: luciferase reporter qHTS assay (AID 1671198); conditions: P450-Glo CYP2C9 enzyme assay, luciferin luminescence; series mostly up to 115 µM; activity change, negative = inhibition: at the top concentration; further: nearly all actives have a fitted effect of over 50% in size
Description: U.S. Tox21 Program National Center for Advancing Translational Sciences [NCATS] U.S. Environmental Protection Agency [EPA] National Institutes of Environmental Health Sciences [NIEHS] National Toxicology Program [NTP] U.S. Food and Drug Administration [FDA] Tox21 Assay Overview: Cytochrome P450 (CYP) enzymes are membrane-bound hemeproteins that play a key role in metabolism of drugs and xenobiotics. Evaluation of the effect of chemicals on CYP isozymes is useful to minimize the adverse drug reactions and toxicities in drug development process. Tox21 chemicals were tested for their effect on CYP enzyme activities by using P450-Glo (TM) screening systems (Promega Corporation, Madison, WI). These systems provide a luminescent method containing proluciferin substrates and are converted to luciferin products by CYP isozymes. The luciferin products formed are detected with a luciferin detection reagent, and the amount of light produced is proportional to CYP activity. P450-Glo (TM) CYP2C9 screening system (Catalog. No. V9790) was used to detect the compounds that interfere in CYP2C9 activity.
Tox21 Assay Protocol Summary: Two ul of enzyme-substrate mix was dispensed into medium binding white/solid 1536-well plates (Greiner Bio-One North America Inc., Monroe, NC) using a BioRaptr Flying Reagent Dispenser (FRD, Beckman Coulter, Brea, CA). […] The assay plates were incubated at room temperature for 10 min. Then 2 ul of NADPH regeneration solution was added to each well of the assay plates using an FRD and incubated at 37C for 1 h. The reaction was stopped by adding 4 ul of detection reagent using an FRD and after 20 min incubation at room temperature the luminescence signal was measured using a ViewLux plate reader (Perkin Elmer, Shelton, CT). Data were expressed as relative luminescence units.
On the % scale 0 is the no-effect control and ±100 the full control effect; potency means the concentration at half of the fitted maximal effect.

Sequence of Cytochrome P450 2C9 (Homo sapiens) (P11712 whole entry, looked up): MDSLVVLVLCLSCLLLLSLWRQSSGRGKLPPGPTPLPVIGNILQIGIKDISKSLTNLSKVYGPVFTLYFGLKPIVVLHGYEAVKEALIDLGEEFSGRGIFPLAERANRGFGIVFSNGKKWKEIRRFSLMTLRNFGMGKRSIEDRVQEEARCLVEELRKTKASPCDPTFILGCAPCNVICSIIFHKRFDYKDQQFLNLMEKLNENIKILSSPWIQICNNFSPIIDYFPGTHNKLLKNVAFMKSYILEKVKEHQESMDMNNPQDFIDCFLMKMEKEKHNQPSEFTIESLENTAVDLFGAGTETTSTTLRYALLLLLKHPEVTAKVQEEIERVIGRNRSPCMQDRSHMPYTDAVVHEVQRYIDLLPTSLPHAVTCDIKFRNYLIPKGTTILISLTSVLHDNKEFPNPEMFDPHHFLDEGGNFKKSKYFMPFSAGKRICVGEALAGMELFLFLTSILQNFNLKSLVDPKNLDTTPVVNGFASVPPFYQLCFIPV

Row | SMILES | Potency | activity change, negative = inhibition
1 | O=S(=O)(O)SSS(=O)(=O)O | 71 µM (active) | –
2 | Cc1cccc(Nc2ccncc2S(=O)(=O)NC(=O)NC(C)C)c1 | 13.8 µM (active) | –
3 | NS(=O)(=O)c1ccccc1OC(F)(F)F | – | 56.9%
4 | O=S1(=O)CCCC1 | – | 1.37%
5 | CCN(CC)C(=O)C1CN2CCc3cc(OC)c(OC)cc3C2CC1OC(C)=O (stereo not given) | – | -13.2% [at 53 µM]
6 | COc1cc2c(Nc3ccc(Br)cc3F)ncnc2cc1OCC1CCN(C)CC1 | – | 3.83% [at 53 µM]
7 | CCCO | – | -9.97%
8 | Cc1cc(C)cc([N+](=O)[O-])c1 | – | 5.68%
9 | Cn1c(=O)c2c(ncn2CC2OCCO2)n(C)c1=O | – | 2.5% [at 53 µM]
10 | COCC(=O)Nc1c(I)c(C(=O)NCC(O)CO)c(I)c(C(=O)N(C)CC(O)CO)c1I (stereo not given) | – | 2.53% [at 53 µM]
11 | O=C1OC(=O)c2cc(Oc3ccc4c(c3)C(=O)OC4=O)ccc21 | – | -11.7%
12 | CC(=O)OC(C(=O)c1ccccc1)c1ccccc1 (stereo not given) | 31.9 µM (active) | –
13 | NC(=O)C1(N2CCCCC2)CCN(CCCC(=O)c2ccc(F)cc2)CC1 | – | 9.73% [at 53 µM]
14 | CCOC(=O)CCc1ccccc1 | – | -5.31%
15 | CCC(C)N (stereo not given) | – | 1.66%
16 | OC(CCN1CCCCC1)(c1ccccc1)c1ccccc1 | – | -8.93% [at 53 µM]
17 | O=C(O)c1ccccc1C(=O)Nc1ccc(S(=O)(=O)Nc2nccs2)cc1 | – | -8.11% [at 53 µM]
18 | SCCSCCS | – | -11.2%
19 | CCCCCC1Nc2cc(C(F)(F)F)c(S(N)(=O)=O)cc2S(=O)(=O)N1 (stereo not given) | 1.55 µM (active) | –
20 | CCCCC/C=C/CC(=O)OC | – | -15.9%

Row | SMILES | Potency | activity change, negative = inhibition
21 | Nc1cc(Cl)cc(S(=O)(=O)O)c1O | 20.6 µM (active) | –
22 | CC(C)(C)c1ccc(C=O)cc1 | – | -9.86%
23 | C[Si]1(C)N[Si](C)(C)N[Si](C)(C)N1 | 63.3 µM (active) | –
24 | C=CCOC(=O)c1ccc(C(=O)OCC=C)c(C(=O)OCC=C)c1 | 0.399 µM (active) | –
25 | CN(C)CCCNCCC#N | – | -0.368%
26 | C1=C\CC/C=C\CC/1 | – | -2.64%
27 | C[CH2][Ge]([Cl])([CH2]C)[CH2]C | – | -4.83%
28 | Nc1ccc(S(=O)(=O)Nc2ccccn2)cc1 | – | 32% [at 53 µM]
29 | NC(Cc1c[nH]c2ccccc12)C(=O)O (stereo not given) | 31.1 µM (active) | –
30 | CCCCCCCCC(=O)OCC | – | -7.14%
31 | OCCCCCCCl | – | -2.68%
32 | COc1cc2c3cc1Oc1cc(ccc1O)C[C@@H]1c4c(cc(OC)c(O)c4Oc4ccc(cc4)C[C@@H]3N(C)CC2)CC[N+]1(C)C | – | 7.5% [at 53 µM]
33 | CCNC(=O)/C=C/c1cccc(Br)c1 | – | -13.1% [at 53 µM]
34 | CCCOC(=O)CCCCC(=O)OCCC | 20 µM (active) | –
35 | O=C(COCCOCCOCC(=O)Nc1c(I)cc(I)c(C(=O)O)c1I)Nc1c(I)cc(I)c(C(=O)O)c1I | – | -8.52% [at 53 µM]
36 | O=C(O)c1ccc(OCCN2CCCCC2)cc1 | – | -1.92% [at 53 µM]
37 | CN[C@@H]1[C@H](O)[C@H](NC)[C@H]2O[C@@]3(O)C(=O)C[C@@H](C)O[C@H]3O[C@@H]2[C@H]1O | – | -11.1% [at 53 µM]
38 | O=C(c1ccc2c(c1)C(=O)OC2=O)c1ccc2c(c1)C(=O)OC2=O | – | 2.65%
39 | CCCCCCCCCCCCC1CO1 (stereo not given) | – | -1.73%
40 | CCC(CO)CO | – | -9.93%
